Shown are actives, neighbours in structure and some others; about 10% of the full set was active somewhere.
Lamin A splicing: qHTS Assay for Modulators of Lamin A Splicing; Potency, µM (titrated, usually from 46.1 µM), for inactives: at the highest dose ratio change, negative = inhibition, hits mostly inhibitors; HeLa LMNA splicing GFP/RFP minigene ratio, 48 h; 0.01% of 200,000 active; AID 1487, 2009; active means well fitted inhibition curve with a large enough effect in the signal ratio, with a control signal flat, not every such curve was filed as active; inconclusive means small, poorly fitted or top-dose-only effect, or effect the other way, or a change in a side signal; the % refers to the signal ratio; further: potency means the concentration at half of the fitted maximal effect
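S3 HeLa cells stably expressing lamin A-EGFP splicing minigene plus DsRed2, 600 cells/well, 48 h compound exposure at 37C. Laser-scanning cytometry; analysed as GFP (500-530 nm)/RFP (575-640 nm) total intensity ratio; 0.5% DMSO vehicle.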
HPGD block: qHTS Assay for Inhibitors of HPGD (15-Hydroxyprostaglandin Dehydrogenase) | 4.3% of 150,000 active | AID 894, 2007 | purified HPGD, NADH fluorescence kinetic, PGE2 substrate | Potency, µM, for inactives: at the top dose activity change, negative = inhibition, most hits filed as inhibitors; further: potency means the concentration at half of the fitted maximal effect
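NADH formation kinetics: reaction with 30 uM PGE2 and 1 mM NAD+ (final), 20 nM enzyme, Tris-HCl pH 8 with Tween 20, after 15 min compound preincubation at room temperature. Fluorescence change, last versus first of five reads.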
Luc counter: Counterscreen for Luciferase (Kinase-Glo TM) Inhibition; Luciferin 4-monooxygenase (Photuris pensylvanica), Q27757; Kinase-Glo luciferase, ATP luminescence, 8 min; Potency, µM (highest dose often 38.3 µM), for inactives: at the highest dose activity change, negative = inhibition, most hits filed as inhibitors; 0.28% of 200,000 active; AID 1379, 2008; active means well fitted inhibition curve with a large enough effect; inconclusive means small, poorly fitted or top-dose-only effect; further: potency means the concentration at half of the fitted maximal effect; nearly all actives have a fitted effect of over 60% in size
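Compound is pinned into ATP-containing buffer (10 uM ATP, imidazole pH 7.2, 7 mM MgCl2). Kinase-Glo luciferase reagent is then added. Light output is recorded following an 8-min room-temperature incubation.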
ALDH1A1 block: qHTS Assay for Inhibitors of Aldehyde Dehydrogenase 1 (ALDH1A1). Potency, µM (series often up to 75.3 µM), without a hit: at the highest dose activity, negative = inhibition, hits mostly inhibitors. Purified ALDH1A1, NADH fluorescence, propionaldehyde substrate. Aldehyde dehydrogenase 1A1 (Homo sapiens), P00352. 7.3% of 220,000 active;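 further: potency means the concentration at half of the fitted maximal effect; plate controls were no enzyme wells and a reference inhibitor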
Target sequence (P00352 whole entry, looked up): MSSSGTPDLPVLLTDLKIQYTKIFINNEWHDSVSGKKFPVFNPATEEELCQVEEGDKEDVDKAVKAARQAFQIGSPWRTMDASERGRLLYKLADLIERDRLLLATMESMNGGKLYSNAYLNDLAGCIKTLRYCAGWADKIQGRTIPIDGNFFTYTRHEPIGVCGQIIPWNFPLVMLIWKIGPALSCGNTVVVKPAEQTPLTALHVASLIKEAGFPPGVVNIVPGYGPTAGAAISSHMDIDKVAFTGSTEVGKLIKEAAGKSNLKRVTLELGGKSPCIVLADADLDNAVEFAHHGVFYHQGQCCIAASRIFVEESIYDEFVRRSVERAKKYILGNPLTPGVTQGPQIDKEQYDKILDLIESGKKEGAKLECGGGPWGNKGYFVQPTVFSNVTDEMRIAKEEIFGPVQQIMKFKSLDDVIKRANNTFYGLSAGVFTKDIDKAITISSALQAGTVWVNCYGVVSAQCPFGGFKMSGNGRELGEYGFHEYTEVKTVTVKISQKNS
PNC assembly inh: High Content Assay for Compounds that inhibit the Assembly of the Perinucleolar Compartment | activity change (PNC), negative = inhibition, % at 10 µM | 3.1% of 140,000 active | PC3M PTB-GFP, PNC prevalence imaging, 16 h; hits give low values;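 active means readout at or below -70, meaning at least 70% loss of cells showing the perinucleolar compartment, a nuclear body marking cancer cells; inconclusive means readout between -30 and a set limit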;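 further: plate controls were DMSO wells for no effect and camptothecin positive control wells for full effect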
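PC3M cells stably expressing PTB-GFP, 750–1000 cells/well, treated 16 h at 37 °C with compound (23 nl of library stock), in duplicate. After paraformaldehyde fixation and Hoechst stain, imaged at 20x; PNC prevalence scored by image analysis.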
Numbers without * were called inactive; ? = inconclusive; nt = not tested or not shown; [ ] = another dose, or the depositor's remark. Unless noted, the call rests on the fitted dose curve; in most records, active means well fitted inhibition curve with a large enough effect (not every such curve was filed as active); inconclusive means small, poorly fitted or top-dose-only effect, or another doubt; inactive means no such curve, though single readings can be large or run the other way. Unless noted, on the % scale 0 is the no-effect control and ±100 the full control effect.

SMILES	Lamin A splicing	HPGD block	Luc counter	ALDH1A1 block	PNC assembly inh
O=C(Nc1ccc(N2CCOCC2)cc1)c1cn2ccccc2n1	7%[0.0737 µM]	-12%	4.5µM*	2%	36
Cc1c(C(=O)N2CCc3ccccc3C2)sc2nc(-c3ccccc3)cn12	?	7.1µM*	-3%	?	15
CCOC(=O)N1CCN(c2cc(C)nc3nc(C)nn23)CC1	-10%	-9%	-2%	1%	?
Cc1ccc2c(CC(=O)OCc3csc(C)n3)coc2c1	-3%	-10%	3%	6%	-100*
COc1cc(C2NC(=S)NC(c3ccccc3)=C2C(C)=O)cc(Br)c1OCC(N)=O (centres undefined)	-16%[46 µM]	nt	1%	14µM*	nt
O=C(C1COc2ccccc2O1)N1CCN(c2ccccc2Cl)CC1 (centres undefined)	?	nt	-3%	-5%	nt
CCCc1ccc(C#N)c(SC2CC(=O)N(c3ccc(OC)cc3)C2=O)n1 (centres undefined)	?	nt	-2%	?	nt
Cc1c(C(=O)OCC(=O)NCc2ccc3c(c2)OCO3)cccc1[N+](=O)[O-]	7%	-15%	1%	7.9µM*	-11
Cc1ccc(-n2ncc3c2ncn2c(-c4ccncc4)nnc32)cc1	0%	-4%	-2%	7%	-91*
COc1ccc(Oc2ncc3ncc(=O)n(C4CC4)c3n2)cc1	-5%	nt	nt	-9%	nt
C=C1CCC2[C@](C)(CO)C(O)CC[C@]2(C)C1C/C=C1/C(=O)OCC1O (some centres undefined)	?	-6%	-1%	8%	nt
CC1CCN(C(c2ccc(N(C)C)cc2)c2nnnn2Cc2ccccc2)CC1 (centres undefined)	10%	-12%	2%	8.9µM*	1
COC(=O)c1ccc(Nc2ncnc3c2cnn3C)cc1	2%[46 µM]	nt	nt	nt	nt
COc1ccccc1C(=O)N1CCN(Cc2ccc3c(c2)OCO3)CC1	?	-6%	-3%	8%	-16
Cc1ccc(Cn2c(CNC(=O)c3ccccc3Br)nc3cccnc32)cc1	5%[46 µM]	nt	nt	nt	nt
CCS(=O)(=O)c1ccc2oc(SCC(=O)NC3CCCC(C)C3C)nc2c1 (centres undefined)	-20%	32µM*	0%	3%	?
O=C(NCCc1ccc(Cl)cc1)C(=O)NCC(c1cccs1)S(=O)(=O)c1cccs1 (centres undefined)	-3%[46 µM]	nt	nt	nt	nt
COc1ccc(CCC(=O)NC2CC(=O)N(c3ccc(C)c(C)c3)C2)cc1 (centres undefined)	11%[46 µM]	nt	nt	nt	nt
O=[N+]([O-])c1ccc2c(c1)nc1n2CCCCC1	-4%[46 µM]	nt	-1%	0%	nt
COc1cccc(Nc2ncccc2C(=O)Nc2ccccc2)c1	5%	-4%	-2%	-9%	-80*
CC(=O)c1ccccc1C(=O)NCc1cccnc1	-10%	-5%	-1%	6%	-11
Cn1c(N2CCN(C(=O)NCc3ccccc3)CC2)nc2ccccc21	12%	-8%	-2%	4µM*	?
[O-]/[N+](=C\c1ccncc1)c1ccc(Br)cc1	0%	?	-3%	1.1µM*	?
CCOC(=O)N1CCN(c2ncnc3c2cnn3-c2ccc(Cl)cc2)CC1	?	?	5%	4µM*	28
COc1ccc(Cn2c(-c3ccc(OC)cc3)nc3c(c(=O)c4ccccc4n3C)c2=O)cc1	-11%	-3%	0%	0.28µM*	-8
SMILES	Lamin A splicing	HPGD block	Luc counter	ALDH1A1 block	PNC assembly inh
S=c1[nH]nc(-c2ccncc2)n1/N=C/C(Cl)=C\c1ccccc1	-12%[46 µM]	nt	1%	-14%	nt
Cc1nn2c([nH]c(=O)c3ccccc32)c1C=O	16%	16µM*	-4%	-1%	36
COCCCNC(=O)c1ccc(N2CCOCC2)c(NS(=O)(=O)c2ccc(OC)cc2)c1	-6%	-7%	18%	?	-13
O=C(COC(=O)CCC(=O)c1ccc(F)cc1)Nc1ccc(N2CCOCC2)cc1	0%	18µM*	10%	-10%	-4
NCCC[C@@H](N)C(=O)O	nt	-8%	-1%[7.66 µM]	-2%[13.5 µM]	nt
COC(=O)c1sc(N2C(=O)C(=O)/C(=C(/O)c3ccccc3)C2c2ccco2)nc1C (centres undefined)	-6%	25µM*	0%	-2%	-84*
Cc1cnc(CNc2nc(-c3ccoc3)nc3ccccc23)cn1	-17%	nt	nt	?	nt

Screening results (PubChem BioAssay)
